Luciferase inh: inhibitors of firefly (Photinus pyralis) luciferase; purified P. pyralis luciferase, luminescence, biochemical; Potency, µM (doses to about 115 µM), most hits filed as inhibitors; P08659; AID 1347043; hit rate 2.5% among 76,000; note: nearly all actives have a fitted effect of over 65% in size
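Purified 10nM P. pyralis luciferase with 10uM D-luciferin and 10uM ATP in 50mM Tris acetate pH 7.5, 10mM Mg acetate, 0.01% Tween-20, 0.05% BSA. qHTS titration; luminescence read by CCD imager.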
3T3 cytotox: NIH 3T3 cell cytotoxicity. hit rate 4.3% among 94,000. NIH 3T3 viability, CellTiter-Glo ATP luminescence, 48-72 h. Potency, µM (highest dose often 96.7 µM), inactives show top-dose activity change, negative = cytotoxicity, usual class: inhibitors; note: nearly all actives have a fitted effect of over 55% in size
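First NIH 3T3 cells are plated at 400 cells/well; next compound is pinned in; then plates incubate 48 or 72 hr at 37 °C; finally CellTiter-Glo is added and luminescence read after 10 min.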
NPR1 antag: antagonists of human natriuretic peptide receptor Npr1 | P16066 | HEK293 hNpr1 GloSensor cGMP, ANP-stimulated luminescence | Potency, µM (doses to about 46.3 µM), for inactives: at the highest dose activity change, negative = inhibition, most hits filed as inhibitors | hit rate 1.6% among 76,000; calls by dose curve; note: nearly all actives have a fitted effect of over 60% in size
Target sequence (P16066 whole entry, looked up): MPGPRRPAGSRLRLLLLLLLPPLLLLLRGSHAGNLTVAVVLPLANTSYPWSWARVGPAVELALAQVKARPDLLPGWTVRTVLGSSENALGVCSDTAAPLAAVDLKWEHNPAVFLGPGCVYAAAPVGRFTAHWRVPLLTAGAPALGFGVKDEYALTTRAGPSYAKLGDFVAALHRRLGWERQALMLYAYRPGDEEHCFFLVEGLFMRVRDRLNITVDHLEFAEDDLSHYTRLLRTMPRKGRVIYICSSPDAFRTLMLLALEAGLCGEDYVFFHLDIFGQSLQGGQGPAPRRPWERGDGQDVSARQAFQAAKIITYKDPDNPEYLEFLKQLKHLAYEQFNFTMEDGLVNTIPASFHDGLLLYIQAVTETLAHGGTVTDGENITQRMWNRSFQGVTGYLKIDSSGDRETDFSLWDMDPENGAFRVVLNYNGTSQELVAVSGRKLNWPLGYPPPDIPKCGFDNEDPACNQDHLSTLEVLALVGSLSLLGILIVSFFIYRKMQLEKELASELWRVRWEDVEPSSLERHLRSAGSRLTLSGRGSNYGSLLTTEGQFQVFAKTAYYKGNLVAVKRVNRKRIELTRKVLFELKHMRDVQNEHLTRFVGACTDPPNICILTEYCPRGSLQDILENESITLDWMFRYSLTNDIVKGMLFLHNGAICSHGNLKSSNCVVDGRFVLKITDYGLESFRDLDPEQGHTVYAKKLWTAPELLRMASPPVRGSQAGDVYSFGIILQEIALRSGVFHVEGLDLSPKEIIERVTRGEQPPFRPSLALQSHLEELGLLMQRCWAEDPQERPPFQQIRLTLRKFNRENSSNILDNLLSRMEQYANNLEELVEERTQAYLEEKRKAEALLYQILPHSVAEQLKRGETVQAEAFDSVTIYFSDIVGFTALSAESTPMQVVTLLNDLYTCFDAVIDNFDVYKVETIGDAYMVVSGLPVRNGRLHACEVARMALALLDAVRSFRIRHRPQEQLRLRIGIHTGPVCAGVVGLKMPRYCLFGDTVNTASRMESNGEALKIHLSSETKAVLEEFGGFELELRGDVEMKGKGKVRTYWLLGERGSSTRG
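Compound pre-incubated 30 min at room temperature on GloSensor-loaded HEK293 cells stably carrying hNpr1 and the pGS-40F cGMP biosensor. Stimulation uses hNppA at 0.1 nM final; luminescence is taken at baseline and 20 min post-agonist.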
HEK293 tox: kills HEK 293 cells. HEK 293 viability, ATP luminescence (CellTiter-Glo), 48-72 h. Potency, µM (highest dose often 115 µM), inactives show at the highest dose activity change, negative = cytotoxicity, usual class: inhibitors. hit rate 6.6% among 94,000. AID 1345083; note: nearly all actives have a fitted effect of over 60% in size
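Cytotoxicity was scored by loss of ATP-coupled luminescence (CellTiter-Glo) in HEK 293 cells. Compound treatment ran 48 or 72 hr at 37 degree Celsius, 5% CO2, 95% humidity.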
* hit, by the source's call; i = inactive; ? = inconclusive; . = no result shown; [ ] = another dose, or the depositor's remark. Sampled rows, rich in hits. Any-hit rate of the full collection: about 11%. Unless noted, calls come from the whole dose curve; as a rule, active = well fitted curve in the direction sought with a large enough effect; inconclusive = small, poorly fitted or top-dose-only effect, or another doubt; inactive = no such curve, though single readings can be large; an effect the other way counts as inactive or inconclusive. % is set by controls: 0 for no effect and ±100 for the full control effect; potency is the fitted concentration of half-maximal effect.

SMILES	Luciferase inh	3T3 cytotox	NPR1 antag	HEK293 tox
CC1=Nc2cc(C(=O)NC(C)c3ccc4c(c3)OCCO4)ccc2Sc2ccc(Cl)cc21 (centres undefined)	i	-12%	-23%	?
CC(=O)NCCC1CCN(C(=O)Nc2ccc(C)c(F)c2)CC1	5µM*	i	-28%	3%
O=C(O)c1cccc2c1CCN2S(=O)(=O)c1ccccc1F	?	?	-6%	-33%
COCCN1C(=O)[C@@H]2C[C@@H](CN2Cc2nccn2C)Oc2ccccc21	i	2%[138 µM]	3%[70.6 µM]	-5%[172 µM]
Cc1ccccc1C(=O)N1CCN(c2ccc3nnc(C4CC4)n3n2)CC1	.	-14%	.	-8%
COc1ccc(-c2cnc3n[nH]c(-c4ccccc4C)c3n2)cn1	i	?	-9%[70.6 µM]	32µM*
CC1=C[C@@H](CNC(=O)COCC(=O)O)[C@H](C(C)C)C[C@H]1Cc1nc2ccccc2n1C	i	-29%[174 µM]	-16%[70.6 µM]	-6%[172 µM]
Cc1onc(-c2cnn(C)c2NCc2ccc(C#N)cc2)c1C(=O)N(C)c1ccccc1	i	45µM*	-3%[70.6 µM]	?
Fc1ccc(CN2CCNc3cnc(OCc4cccnc4)cc3C2)cc1F	i	?	?	?
Cc1csc(NC(=O)c2nc3c(o2)CCN(Cc2c(F)cccc2F)CC3)n1	28µM*	?	3%[70.6 µM]	?
CC1Oc2ccc(NC(=O)c3cccs3)cc2CN(Cc2ccccc2)C1=O (centres undefined)	i	?	-13%	25µM*
NC(=O)Cc1c[nH]c2ncc(-c3ccc(Cl)cc3)cc12	79µM*	?	-24%[70.6 µM]	?
O=C(C1CC1)N1CCC2(CC1)Cc1ccccc1NC2=O	i	-4%[138 µM]	-3%[70.6 µM]	-3%[172 µM]
CS(=O)(=O)c1ccc(CN2CCC[C@H]2c2nc(-c3ccnc(N4CCOCC4)c3)no2)cc1	i	-1%	1%	i
COc1ccc(-c2cc(N3CCCC(NC(=O)c4ccc5cc[nH]c5c4)C3)n[nH]2)cc1 (centres undefined)	11µM*	?	?	?
CC(C)CNC(=O)Cc1c[nH]c2ncc(-c3cnn(C)c3)cc12	i	45µM*	5%[70.6 µM]	-22%[172 µM]
O=C1[C@@H]2C[C@@H](CN2Cc2cnc3ccccc3c2)Oc2ccccc2N1Cc1ccccc1	i	?	-19%	50µM*
Cc1cc(C)cc(-c2ccc(CN3CCCC3C(=O)NC3CC3)cc2)c1 (centres undefined)	.	?	.	50µM*
O=C(NC[C@H]1OC[C@@H](NCc2ccccc2O)[C@@H]1O)Nc1ccccc1	i	4%[138 µM]	3%[70.6 µM]	i
CCc1ccccc1CN1CCCC12Cc1ccccc1CNC2=O (centres undefined)	.	?	.	79µM*
C=CCN(C)C(=O)C[C@@H]1c2nc(NC(=O)c3c(F)cccc3F)sc2C[C@@H]2[C@](C)(CO)[C@H](O)CC[C@]21C	i	i	4%	i
Clc1cc(Cl)cc(NC2CNC2)c1	.	56µM*	.	63µM*
COc1ccc(C(=O)N2CCc3ccc(C(=O)NCc4ccccc4OC)cc32)cc1	i	?	-23%	?
COc1ccc(N2CCN(C(=O)Cn3c(-c4cccc(Cl)c4)nc(C)c(CCO)c3=O)CC2)cc1	i	-13%	-13%	45µM*
CCN1c2cc(C(=O)Nc3ccc(Br)cc3)ccc2C(=O)N2CCCC21 (centres undefined)	i	i	-2%	40%
SMILES	Luciferase inh	3T3 cytotox	NPR1 antag	HEK293 tox
CCCNC(=O)CCc1ccc2c(c1)CN(C(=O)NCC)CCO2	i	-12%	2%	1%
O=C(c1ccncc1)N1CC2CCC(C1)N2Cc1cccc(-c2ccsc2)c1	.	-25%	.	?
CCc1ccc(C(=O)N2CCC(c3cc(-c4cccc(OC)c4)n[nH]3)CC2)cc1	i	?	?	45µM*
COc1ccc(CC(=O)N2CCc3nc(C(C)C)nc(-c4ccc(O)cc4)c3CC2)cc1	.	?	.	-24%
CCC(C)Cc1nccc(C2(c3ccccc3Cl)CCNCC2)n1 (centres undefined)	i	28µM*	-4%	25µM*
O=C(Cc1ccccc1Cl)NC1CCN(c2cc(-c3cccs3)[nH]n2)C1 (centres undefined)	i	20µM*	-5%	?
O=C(Cc1ccsc1)N1CCc2n[nH]c(=O)n2CC1	i	-2%	-1%	0%
Cc1ccccc1-c1cc(-c2ccc(=O)[nH]c2)c2cncn2c1	i	25µM*	-12%[70.6 µM]	71µM*
CN1CCOc2c(C(=O)NCc3cccnc3)cc(-c3ccccc3F)cc21	i	?	3%[70.6 µM]	100µM*
Cc1nn(-c2ccccc2)c2c1C(C(C)C)N(C1CCN(C(=O)Cc3cccc(Cl)c3)C1)C2=O (centres undefined)	.	35µM*	.	45µM*
Cc1ccccc1N(C)C1CN(C(=O)c2ccccn2)C1	.	?	.	79µM*
CCN(C1CCOCC1)C1CN(C(=O)c2ccccn2)C1	i	i	3%	-6%
O=C(Cc1ccccc1)Nc1ccc([C@@H](O)[C@H]2COCC(=O)N2Cc2ccc(C(F)(F)F)cc2)cc1	i	79µM*	0%	?
CCOc1cc(C(=O)N2CCC(Cc3nc(-c4ccccc4)no3)CC2)cc(OCC)c1OCC	i	?	4%	?
COc1ccc(Nc2ccnc(N3CCC(C(=O)NCc4ccccc4OC)CC3)n2)cc1	.	32µM*	.	28µM*
CC(C)CCN1CCOc2cc([S+](=O)([O-])Nc3nncs3)ccc2C1	i	32µM*	0%[70.6 µM]	-12%[172 µM]
CC(=O)NC[C@@H]1C=C(C)[C@H](Cc2nc3ccc(F)cc3[nH]2)C[C@H]1C(C)C	i	79µM*	-15%[70.6 µM]	45µM*
Fc1ccccc1-c1nnc([C@H]2CCN(Cc3cccc(Cl)c3)C2)o1	i	-15%[138 µM]	0%[70.6 µM]	?
O=C1Nc2ccc(-c3ccccc3F)cc2C(=O)N2CCN(C(=O)NC3CCCCC3)C[C@H]12	i	?	-8%	?
COc1ccccc1-c1nc(N2CCOCC2)cc2c1CN(Cc1cnn(C)c1)C2=O	i	25µM*	2%[70.6 µM]	-12%[172 µM]
